Common to all, as to experiment: DAPPL (digital affinity profiling via proximity ligation, sequencing); 10 mM Tris-HCl pH 7.5, 50 mM NaCl, 1 mM DTT, 4% glycerol, room temperature, 30 min; GST-TFs on glutathione beads, 16-mer random dsDNA library, 0.1% formaldehyde crosslink after washing; high values mean tight binding
What all share (conditions): protein: recombinant; tags: N-terminal GST; dsDNA, one strand shown

The target of one assay is T1, FLI1 (Homo sapiens, UniProt Q01543 1-452).
T1 sequence: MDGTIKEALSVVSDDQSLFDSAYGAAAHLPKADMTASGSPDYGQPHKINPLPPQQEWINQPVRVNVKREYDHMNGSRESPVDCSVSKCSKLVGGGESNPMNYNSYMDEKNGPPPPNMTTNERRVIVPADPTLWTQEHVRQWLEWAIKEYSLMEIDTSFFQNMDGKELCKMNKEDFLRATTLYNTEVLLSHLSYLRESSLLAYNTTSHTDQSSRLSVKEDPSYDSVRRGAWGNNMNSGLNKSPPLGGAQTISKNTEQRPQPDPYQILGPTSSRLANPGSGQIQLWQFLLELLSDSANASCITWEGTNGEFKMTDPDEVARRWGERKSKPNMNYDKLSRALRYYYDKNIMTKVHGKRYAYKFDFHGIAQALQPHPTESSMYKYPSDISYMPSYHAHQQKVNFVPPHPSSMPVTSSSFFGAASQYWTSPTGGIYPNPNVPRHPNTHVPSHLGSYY
A digest of the protocol:
(§1)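 Pools were built from human transcription factors expressed in yeast as GST fusions, captured on glutathione beads and DNA-barcoded, along with a tag-only sample. Incubation with 200 nmole of a 16-mer random double-stranded DNA library lasted 30 min at room temperature in Tris/NaCl/DTT/glycerol buffer, and was followed by washing, 0.1% formaldehyde crosslinking, proximity ligation, PCR amplification and Illumina NextSeq500 sequencing. Binding signal is the quotient of each hexamer's read frequency for a factor and its frequency for the tag-only sample.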

The next assay deals with T2, ELK1 (Homo sapiens, UniProt P19419 1-428).
T2 sequence: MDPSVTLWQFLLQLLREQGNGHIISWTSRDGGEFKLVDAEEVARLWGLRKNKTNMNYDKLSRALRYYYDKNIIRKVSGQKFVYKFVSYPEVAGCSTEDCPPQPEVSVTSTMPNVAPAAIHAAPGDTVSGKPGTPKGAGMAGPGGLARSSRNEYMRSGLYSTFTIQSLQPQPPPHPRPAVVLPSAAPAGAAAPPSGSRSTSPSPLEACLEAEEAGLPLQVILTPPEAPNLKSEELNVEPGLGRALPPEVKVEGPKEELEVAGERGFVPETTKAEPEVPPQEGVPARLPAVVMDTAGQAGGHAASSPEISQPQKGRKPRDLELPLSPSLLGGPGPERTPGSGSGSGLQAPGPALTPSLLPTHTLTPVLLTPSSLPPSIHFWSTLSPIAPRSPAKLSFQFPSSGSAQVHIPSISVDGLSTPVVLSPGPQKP
A digest of the protocol:
as §1

For the next assay, the target named is T3, GABPA (Homo sapiens, UniProt Q06546 1-454).
T3 sequence: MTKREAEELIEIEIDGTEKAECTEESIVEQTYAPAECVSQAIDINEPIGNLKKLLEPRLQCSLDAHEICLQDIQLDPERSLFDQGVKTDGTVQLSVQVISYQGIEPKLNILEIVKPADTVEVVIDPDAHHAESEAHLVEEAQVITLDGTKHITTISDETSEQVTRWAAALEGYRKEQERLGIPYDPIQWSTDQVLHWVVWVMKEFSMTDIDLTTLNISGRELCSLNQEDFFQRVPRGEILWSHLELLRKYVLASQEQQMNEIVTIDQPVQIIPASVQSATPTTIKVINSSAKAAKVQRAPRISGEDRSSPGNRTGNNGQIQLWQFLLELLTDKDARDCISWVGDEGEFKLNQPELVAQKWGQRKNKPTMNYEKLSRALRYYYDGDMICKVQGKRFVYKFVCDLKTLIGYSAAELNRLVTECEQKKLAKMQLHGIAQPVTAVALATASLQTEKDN
An outline of the steps:
as §1

In the next assay the target is T4, ERG (Homo sapiens, UniProt P11308 1-479).
T4 sequence: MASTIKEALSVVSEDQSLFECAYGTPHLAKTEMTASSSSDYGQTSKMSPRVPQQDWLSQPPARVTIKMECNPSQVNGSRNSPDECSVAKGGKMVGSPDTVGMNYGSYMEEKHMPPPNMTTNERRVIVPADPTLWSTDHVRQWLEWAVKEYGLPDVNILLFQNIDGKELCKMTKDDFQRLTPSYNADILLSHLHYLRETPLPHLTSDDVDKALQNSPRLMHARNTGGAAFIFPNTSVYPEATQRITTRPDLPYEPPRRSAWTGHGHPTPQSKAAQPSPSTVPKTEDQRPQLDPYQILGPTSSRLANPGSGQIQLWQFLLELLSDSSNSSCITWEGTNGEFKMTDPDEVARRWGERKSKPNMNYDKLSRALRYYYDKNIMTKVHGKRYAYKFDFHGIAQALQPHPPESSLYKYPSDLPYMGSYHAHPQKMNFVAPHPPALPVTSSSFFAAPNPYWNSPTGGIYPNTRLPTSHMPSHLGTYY
An outline of the steps: as §1

For another assay, the target named is ELF1 (Homo sapiens, UniProt P32519 1-619). An outline of the steps: as §1
ELF1, sequence (P32519 whole entry): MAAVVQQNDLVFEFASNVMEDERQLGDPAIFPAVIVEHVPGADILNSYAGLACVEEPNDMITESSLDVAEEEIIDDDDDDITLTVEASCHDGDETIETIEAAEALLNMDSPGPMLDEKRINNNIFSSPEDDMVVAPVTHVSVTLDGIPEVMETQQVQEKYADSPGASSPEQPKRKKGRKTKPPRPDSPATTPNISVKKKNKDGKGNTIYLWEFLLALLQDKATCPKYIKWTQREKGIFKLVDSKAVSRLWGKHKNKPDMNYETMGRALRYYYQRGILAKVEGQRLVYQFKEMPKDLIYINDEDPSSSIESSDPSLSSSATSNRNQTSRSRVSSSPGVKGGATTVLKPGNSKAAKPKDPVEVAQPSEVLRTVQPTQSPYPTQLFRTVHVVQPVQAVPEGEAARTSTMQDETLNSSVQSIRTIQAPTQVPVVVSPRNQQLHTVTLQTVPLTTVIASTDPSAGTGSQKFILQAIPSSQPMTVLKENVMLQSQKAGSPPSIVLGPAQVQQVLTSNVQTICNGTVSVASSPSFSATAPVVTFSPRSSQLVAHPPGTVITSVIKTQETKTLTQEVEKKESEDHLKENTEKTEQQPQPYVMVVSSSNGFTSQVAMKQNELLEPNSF
The target in the next assay is T5, EHF (Homo sapiens, UniProt Q9NZC4 1-300).
T5 sequence: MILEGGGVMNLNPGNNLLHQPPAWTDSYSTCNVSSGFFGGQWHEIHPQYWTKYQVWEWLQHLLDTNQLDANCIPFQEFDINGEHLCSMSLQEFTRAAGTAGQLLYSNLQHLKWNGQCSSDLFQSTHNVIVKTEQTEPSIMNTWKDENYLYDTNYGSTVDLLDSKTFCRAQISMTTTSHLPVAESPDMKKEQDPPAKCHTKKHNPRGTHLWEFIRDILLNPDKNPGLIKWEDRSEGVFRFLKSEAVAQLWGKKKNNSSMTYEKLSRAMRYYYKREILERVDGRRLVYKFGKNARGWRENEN
An outline of the steps: as §1

The next assay addresses SPI1 (Homo sapiens, UniProt P17947 1-270). A digest of the protocol:
as §1

In a further assay the target is SPIB (Homo sapiens, UniProt Q01892 1-262). A digest of the protocol:
as §1

For a further assay, the target named is T6, ELK3 (Homo sapiens, UniProt P41970 1-407).
T6 sequence: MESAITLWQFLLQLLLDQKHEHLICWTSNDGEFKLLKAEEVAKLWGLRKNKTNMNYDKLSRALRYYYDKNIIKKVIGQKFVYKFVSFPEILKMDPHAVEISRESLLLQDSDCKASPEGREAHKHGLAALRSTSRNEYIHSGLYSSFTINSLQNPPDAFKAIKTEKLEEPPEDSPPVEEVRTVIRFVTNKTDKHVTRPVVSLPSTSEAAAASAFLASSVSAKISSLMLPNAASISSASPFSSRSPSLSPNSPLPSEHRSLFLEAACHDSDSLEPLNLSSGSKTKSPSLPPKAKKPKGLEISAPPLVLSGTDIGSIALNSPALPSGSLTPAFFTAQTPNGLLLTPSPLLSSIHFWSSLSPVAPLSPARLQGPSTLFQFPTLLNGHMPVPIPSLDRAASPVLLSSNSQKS
An outline of the steps:
as §1

SPIB, sequence (Q01892 whole entry): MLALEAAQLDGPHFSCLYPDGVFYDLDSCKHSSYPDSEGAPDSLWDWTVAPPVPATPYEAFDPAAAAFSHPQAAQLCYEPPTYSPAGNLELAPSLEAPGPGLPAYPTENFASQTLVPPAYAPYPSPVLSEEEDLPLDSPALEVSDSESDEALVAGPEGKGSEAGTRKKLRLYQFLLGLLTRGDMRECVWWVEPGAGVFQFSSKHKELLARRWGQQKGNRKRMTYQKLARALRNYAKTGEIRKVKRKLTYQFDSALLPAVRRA

For the sequence ACAACT, the binding signal with FLI1 was 1.36 fold enrichment (6-mer frequency, TF over GST control); with ELK1 it was 1.4 fold enrichment (6-mer frequency, TF over GST control); with GABPA, 1.4 fold enrichment (6-mer frequency, TF over GST control); with ERG it was 1.41 fold enrichment (6-mer frequency, TF over GST control); with ELF1, 1.46 fold enrichment (6-mer frequency, TF over GST control); with EHF, 1.2 fold enrichment (6-mer frequency, TF over GST control). Further, the binding signal was 1.41 fold enrichment (6-mer frequency, TF over GST control) with SPI1; 1.35 fold enrichment (6-mer frequency, TF over GST control) with SPIB; 1.5 fold enrichment (6-mer frequency, TF over GST control) in the assay with ELK3.

These data come from publication PMC7862700, “An all-to-all approach to the identification of sequence-specific readers for epigenetic DNA modifications on cytosine”.
